Measured values reported in the supplement of paper PMC11482750.
± gives the standard deviation of the averaged measurements.

What was measured:
Assay in all cases: control-subtracted net OSN firing rate; higher = stronger neuronal activation
Settings in all cases: odorant dilution (vol/vol): 1/100
phenethyl acetate = compound: CC(=O)OCCc1ccccc1 [phenethyl acetate]
In short: (§1)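 Values are replicate means from single sensillum recordings of palp or antennal olfactory sensory neurons. Recordings used 1–5-day-old fed female flies, either Scaptomyza species or D. melanogaster wild-type, mutant or at1 empty-neuron lines carrying Or42a homologs, stimulated with 1 s pulses of odorant (1:100 vol/vol in mineral oil or dimethyl sulfoxide, 20 μl on filter paper) into 16 ml/min filtered air. Spikes in a 0.5 s window beginning 0.2 s after onset were background-subtracted, doubled and corrected for solvent.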

fenchone = compound: CC12CCC(C1)C(C)(C)C2=O [fenchone]
In short: as §1

2-hexanol = compound: CCCCC(C)O [2-hexanol]
In short: as §1

4-ethylguaiacol = compound: CCc1ccc(O)c(OC)c1 [4-ethylguaiacol]
In short: as §1

methyl salicylate = compound: COC(=O)c1ccccc1O [methyl salicylate]
In short: as §1

guaiacol = compound: COc1ccccc1O [guaiacol]
In short: as §1

phenethyl alcohol = compound: OCCc1ccccc1 [phenethyl alcohol]
In short: as §1

| Target | control-subtracted net OSN firing rate (phenethyl acetate) [spikes/s] | control-subtracted net OSN firing rate (fenchone) [spikes/s] | control-subtracted net OSN firing rate (2-hexanol) [spikes/s] | control-subtracted net OSN firing rate (4-ethylguaiacol) [spikes/s] | control-subtracted net OSN firing rate (methyl salicylate) [spikes/s] | control-subtracted net OSN firing rate (guaiacol) [spikes/s] | control-subtracted net OSN firing rate (phenethyl alcohol) [spikes/s] |
| --- | --- | --- | --- | --- | --- | --- | --- |
| S. flava pb1a-like | 7.33 ± 6.5 | 1.33 ± 6.5 | 111 ± 28 | -5 ± 7.8 | 6.67 ± 15 | 4 ± 10 | 82.7 ± 46 |
| S. pallida pb1a-like | 26.7 ± 30 | -3.67 ± 8.8 | 88.3 ± 13 | 0.667 ± 8.8 | 15.3 ± 34 | 42 ± 22 | 23 ± 38 |
| S. hsui pb1b-like | 1 ± 7 | -3.67 ± 6.1 | -11.7 ± 9.8 | 111 ± 24 | -4.67 ± 8.6 | 78 ± 26 | -11 ± 8.7 |
| S. hsui pb2b-like | 3 ± 4.9 | 0.667 ± 7.2 | 20 ± 18 | 1.67 ± 2.9 | 103 ± 43 | 111 ± 23 | 17.3 ± 21 |
| Canton-S (D. melanogaster) pb1a | 7.11 ± 7.8 | 0 ± 8.1 | 68.7 ± 32 | 1.78 ± 9.1 | 6.22 ± 13 | 5.33 ± 8.1 | 4 ± 8.7 |
| Canton-S (D. melanogaster) pb2b | -3.43 ± 6.8 | -6.86 ± 10 | -2.57 ± 8.5 | -1.43 ± 7.1 | 10.6 ± 10 | 145 ± 52 | 1.14 ± 10 |
| S. hsui pb1a-like | 13.3 ± 16 | -0.333 ± 6.4 | 96 ± 27 | 13.7 ± 5.3 | 14.7 ± 17 | 16 ± 8.3 | 29.7 ± 22 |
| Canton-S (D. melanogaster) pb3a | 0 ± 9.4 | -2.83 ± 8.3 | 15.8 ± 18 | 7.5 ± 8.4 | 6.33 ± 7.3 | 2.33 ± 8.2 | 7.67 ± 9.3 |
| S. flava pb3b-like | 2.67 ± 5 | 0 ± 5.4 | -1 ± 27 | 14.7 ± 34 | 7.67 ± 26 | 8.33 ± 15 | 2.67 ± 6.8 |
| S. montana pb3b-like | -2.67 ± 9.3 | -1 ± 4.7 | 4 ± 7.7 | -3.67 ± 9.5 | 2.33 ± 11 | -1.67 ± 5.4 | -3.67 ± 8.9 |
| S. montana pb2b-like | -2.33 ± 4.8 | -7.33 ± 4.5 | 16.7 ± 14 | 16 ± 12 | 106 ± 35 | 107 ± 49 | 18.3 ± 17 |
| S. pallida pb2b-like | -0.333 ± 8.7 | -3.33 ± 8.8 | 27 ± 9.9 | 24 ± 19 | 72 ± 19 | 75.7 ± 20 | 15 ± 11 |
| S. montana pb1a-like | 6.33 ± 9.6 | 0 ± 12 | 123 ± 17 | -0.333 ± 2.9 | 5.67 ± 11 | 26.3 ± 13 | 82.7 ± 34 |
| S. hsui pb3a-like | -5.67 ± 12 | -7 ± 11 | 145 ± 27 | -3.33 ± 10 | 8 ± 8.1 | -5.33 ± 14 | -0.333 ± 7.4 |
| S. montana pb2a-like | 1 ± 6.5 | 177 ± 36 | 5.67 ± 14 | 1.67 ± 7.7 | 6 ± 6.3 | 6 ± 6.6 | 7.67 ± 14 |
